Assay results published in PMC5540273 (PLoS ONE, 2017).

What was measured:
Conditions in all cases: concentration: 1 μM,replicates: in singlicate; n = 1
FGFR1 = test system: FGFR1
FGFR2 = test system: FGFR2
FGFR3 = test system: FGFR3
FGFR4 = test system: FGFR4
FGR = test system: FGR
FLT1 = test system: FLT1
FLT3-autoinhibited = test system: FLT3-autoinhibited
FLT3 = test system: FLT3
FLT4 = test system: FLT4
FRK = test system: FRK
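Further: KINOMEscan kinase panel screen.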

| Structure (SMILES) | %Inh (FGFR1) [%] | %Inh (FGFR2) [%] | %Inh (FGFR3) [%] | %Inh (FGFR4) [%] | %Inh (FGR) [%] | %Inh (FLT1) [%] | %Inh (FLT3-autoinhibited) [%] | %Inh (FLT3) [%] | %Inh (FLT4) [%] | %Inh (FRK) [%] |
| --- | --- | --- | --- | --- | --- | --- | --- | --- | --- | --- |
| CS(=O)c1ccc(-c2coc3ccc(-c4n[nH]c(=O)o4)cc23)cc1 (stereo not shown) | 5 | 8 | 3 | 0 | 0 | 19 | 0 | 16 | 3 | 0 |
| Cc1nnc(-c2ccc3occ(-c4ccc(S(C)=O)cc4)c3n2)o1 (stereo not shown) | 0 | 0 | 0 | 0 | 25 | 0 | 0 | 0 | 0 | 0 |
| Cn1ccc2ncnc(Oc3ccc(NC(=O)Nc4ccnc(C(F)(F)F)c4)c(Cl)c3)c21 |  | 5 | 0 | 0 | 2 | 94.5 | 0 | 64 | 97.4 | 2 |
| CN(c1ccc2c(c1)nc(NCc1ccc(F)cc1)n2C)c1ccnc(Nc2ccc(CS(C)(=O)=O)cc2)n1.Cl [GW813244] | 75 | 59 | 21 | 22 | 28 | 98.9 | 1 | 98.3 | 99.9 | 77 |
| NC(=O)c1ccc(-c2cc3ncnc(SCC(=O)O)c3s2)cc1 | 0 | 0 | 0 | 0 | 14 | 4 | 2 | 20 | 0 | 0 |
| N#Cc1cccc(C(=O)NC2CCN(c3ccnc(Nc4ccc(F)cc4)n3)C2)c1 (stereo not shown) [GSK1379708] | 7 | 0 | 0 | 1 | 18 | 20 | 0 | 0 | 20 | 6 |
| C[C@@H](Oc1cc(-n2cnc3cc(-c4cnn(C)c4)ccc32)sc1C(N)=O)c1ccccc1Cl [GSK580432] | 91.9 | 89 | 92.7 | 38 | 72 | 87 | 28 | 99.4 | 99.8 | 12 |
| OCCn1cc(-c2cnc3nnn(Cc4ccc5ncccc5c4)c3n2)cn1 | 0 | 0 | 0 | 0 | 5 | 0 | 0 | 0 | 0 | 0 |
